Results taken from PubChem BioAssay (NCATS).
Records with an inconclusive call do not appear. The source made the active and inactive calls. Calls follow the shape of the dose curve; as a rule, active = well fitted curve in the direction sought with a large enough effect; inconclusive = small, poorly fitted or top-dose-only effect, or another doubt; inactive = no such curve, though single readings can be large; an effect the other way counts as inactive or inconclusive.

How the values were obtained:
[1] = OV-KATE Cancer Cell Toxicity qHTS against the NCATS CANVASS Library (AID 1347345); also: % is scaled to controls: 0 for no effect and ±100 for the full control effect
How it was run: (§1)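 Following a 4 h pre-incubation of 1000 seeded cells, compounds were pinned in an 11-pnt dilution series and left for 72 h; viability then came from CellTiter-Glo.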

[2] = U-118MG Cancer Cell Toxicity qHTS against the NCATS CANVASS Library (AID 1347351); as to activity change, negative = cytotoxicity: series mostly up to about 38 µM; % is scaled to controls: 0 for no effect and ±100 for the full control effect
How it was run: as §1

[3] = COV-362 Cancer Cell Toxicity qHTS against the NCATS CANVASS Library (AID 1347352); also: series mostly up to about 38 µM; % is scaled to controls: 0 for no effect and ±100 for the full control effect
How it was run: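 Toxicity was measured as CellTiter-Glo luminescence after 72 h exposure to an 11-point compound series. Compound was added to 1000 cells/well 4 h after seeding.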

[4] = HPAF-II 24hr Apoptosis Induction qHTS against the NCATS CANVASS Library (AID 1347356); also: 0% is about no effect
How it was run: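 Caspase-Glo 3/7 luminescence, read after 15 min room-temperature development, measures apoptosis in HPAF-II cells treated 24 h at 37 degrees C with an 11-point concentration series; 500 cells/well; doxorubicin control.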

[5] = HPAF-II 12hr Apoptosis Induction qHTS against the NCATS CANVASS Library (AID 1347358); also: 0% is about no effect
How it was run: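 Caspase-3/7 activation by DEVD-substrate luminescence (Caspase-Glo 3/7, 15 min, room temperature) after a 12-hour compound exposure in 11 concentrations, of HPAF-II pancreatic cells seeded at 500/well in DMEM with 10% FBS.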

[6] = HEK293 24hr Apoptosis Induction qHTS against the NCATS CANVASS Library (AID 1347359); also: 0% is about no effect
How it was run: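 HEK293 cells, 500 per well, exposed to an 11-point compound series for 24 hours at 37 degrees C. Caspase 3/7 activity read by Caspase-Glo luminescence (DEVD substrate) after 15 min at room temperature.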

[7] = HPAF-II 18hr Apoptosis Induction qHTS against the NCATS CANVASS Library (AID 1347360); also: 0% is about no effect
How it was run: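 Caspase-Glo 3/7 luminescence (DEVD substrate) after 15 min RT; HPAF-II, 500 cells/well, 18 h compound exposure at 37 degrees C, qHTS series; doxorubicin control 0.1nM - 4uM.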

[8] = HEK293 12hr Apoptosis Induction qHTS against the NCATS CANVASS Library (AID 1347361); also: 0% is about no effect
How it was run: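 500 HEK293 cells/well; cpds pin-transferred, 11-pt conc series; 12 h, 37 degrees C/5% CO2; Caspase-Glo 3/7 added, 15 min RT dark; luminescence.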

[9] = biological target: Luciferin 4-monooxygenase (Photinus pyralis) (UniProt P08659); assay: Firefly luciferase counterscreen qHTS: Assay Interference Panel against the NCATS CANVASS Library (AID 1347363); also: series mostly up to about 57 µM; 0% is about no effect
How it was run: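 Purified P. pyralis luciferase (0.04 ug/mL, 4x reagent) added to Tris-acetate buffer with 0.013 mM D-luciferin, 0.013 mM ATP and 13.3 mM Mg-acetate; compounds preincubated 15 min, then luminescence read after 5 min, RT.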

[10] = KB-3-1 Cancer Cell Toxicity qHTS against the NCATS CANVASS Library (AID 1347366); also: nearly all actives have a fitted effect of over 75% in size
How it was run: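 500 KB-3-1 cells/well; compounds pin-transferred, 11-pnt series; 72 hr, 37C/5% CO2; CellTiter-Glo, 10 min RT; luminescence read-out.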

[11] = qHTS for ATAD5 Agonist screened against the NCATS CANVASS Library (AID 1347367); also: 0% is about no effect
How it was run: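 Luminescence read-out: ATAD5-driven luciferase in stably transfected HEK 293T cells, which rises post-transcriptionally with DNA damage. Cells were exposed 16hr at 37C to test compound; a CellTiter-Fluor fluorescence read (1hr) measured viability first.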

[12] = MCF7 Cancer Cell Toxicity qHTS against the NCATS CANVASS Library (AID 1347369)
How it was run: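 Luminescent ATP signal (CellTiterGlo) served as the cytotoxicity read-out after MCF7 breast cancer cells had been incubated 72 hr at 37C with natural products in an 11-point titration.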

[13] = J3T Cancer Cell Toxicity qHTS against the NCATS CANVASS Library (AID 1347371)
How it was run: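 Cytotoxicity read as CellTiterGlo ATP luminescence after 72 h incubation (37C, 5% CO2) of J3T canine glioma cells (500/well) with an 11-point compound series.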

[14] = biological target: Nuclear receptor subfamily 1 group I member 3 (Homo sapiens) (UniProt Q14994); assay: qHTS for Constitutive Androstane Receptor (CAR) Antagonist screened against the NCATS CANVASS Library (AID 1347372);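 also: cells stimulated with 50 nM CITCO agonist so inhibition reflects antagonism; luciferase from CYP2B6 promoter reporter driven by hCAR in HepG2 cells; series mostly up to about 46 µM; % is scaled to controls: 0 for no effect and ±100 for the full control effect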
How it was run: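 Luminescence readout (ONE-Glo, 30 min RT) of CYP2B6-2.2kb reporter in HepG2-hCAR cells after 24hr, 37C treatment with compound against 50 nM CITCO; CellTiter-Fluor viability read beforehand.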

[15] = biological target: Nuclear receptor subfamily 1 group I member 3 (Homo sapiens) (UniProt Q14994); assay: qHTS for Constitutive Androstane Receptor (CAR) Agonist screened against the NCATS CANVASS Library (AID 1347373);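 also: every well also contained 1.5 µM PK11195 alongside the test compound; 0% is about no effect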
How it was run: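 Agonist mode with 1.5uM PK11195 present: compounds for 24hr on HepG2-hCAR-CYP2B6 cells. CellTiter-Fluor fluorescence (ex 405, em 540 nm) gives viability; ONE-Glo luminescence reports CAR activation.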

[16] = 10-beta competent E. coli microbial cell viability qHTS against the NCATS CANVASS Library (AID 1347376); also: series mostly up to about 46 µM; 0% is about no effect
How it was run: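 Read-out: BacTiter-Glo ATP luminescence, taken 20 min after reagent addition. Beforehand, 10-beta competent E. coli at 0.2 OD had been incubated overnight at 37C with compounds at 11 concentrations.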

[17] = qHTS for H2AX Agonists against the NCATS CANVASS Library (AID 1347378); also: 0% is about no effect
How it was run: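 TR-FRET readout (ex 320 nm, em 665/620 nm ratio) of phospho-H2AX (S139) in CHO-K1 lysates. Cells treated 3 hr at 37C with compound titration, 0.76% DMSO; lysis 30 min, antibody detection 24 hr at RT.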

[18] = qHTS for Inflammasome Signaling Inhibitors: IL-1-beta AlphaLISA screen against the NCATS CANVASS Library (AID 1347379);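 also: human THP-1 cells primed with LPS then triggered with ATP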;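 as to activity change, negative = inhibition: secreted IL-1B measured as AlphaLISA emission at 615 nm; % is scaled to controls: 0 for no effect and ±100 for the full control effect; lower signal means less IL-1B release which is the wanted effect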
How it was run: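 Secreted IL-1B from human THP-1 cells quantified by AlphaLISA 16 hr after compound addition (final up to 57.5 uM). A 1 hr compound pretreatment preceded inflammasome activation with 250 ng/mL LPS plus 1.25 mM ATP (final).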

[19] = Inflammasome Signaling qHTS Counterscreen: IL-1-beta AlphaLISA counterscreen against the NCATS CANVASS Library (AID 1347381);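 also: cell-free check with purified IL-1β in medium and no THP-1 cells; series mostly up to about 57 µM; 0% is about no effect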
How it was run: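 Purified IL-1-beta (4 pg/well) + compound, 11-pt conc. series; acceptor beads 6 ug/mL + biotin-Ab 0.6 nM final, 1 h RT; SA-donor 24 ug/ml final, 30 min dark RT; read ex 680/em 615.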

[20] = Viability qHTS for inhibitors of the SERCaMP assay screened against the NCATS CANVASS Library (AID 1347400); also: series mostly up to about 92 µM; % is scaled to controls: 0 for no effect and ±100 for the full control effect; nearly all actives have a fitted effect of over 70% in size
How it was run: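 CellTiter-Glo luminescence measured cytotoxicity after 48 h at 37C of compound treatment (11-point series). Cells were SH-SY5Y-GLuc SERCaMP MJH297 derivatives, seeded at 1000 per well 4 h beforehand.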

Chain of Luciferin 4-monooxygenase (Photinus pyralis) (P08659 whole entry, looked up): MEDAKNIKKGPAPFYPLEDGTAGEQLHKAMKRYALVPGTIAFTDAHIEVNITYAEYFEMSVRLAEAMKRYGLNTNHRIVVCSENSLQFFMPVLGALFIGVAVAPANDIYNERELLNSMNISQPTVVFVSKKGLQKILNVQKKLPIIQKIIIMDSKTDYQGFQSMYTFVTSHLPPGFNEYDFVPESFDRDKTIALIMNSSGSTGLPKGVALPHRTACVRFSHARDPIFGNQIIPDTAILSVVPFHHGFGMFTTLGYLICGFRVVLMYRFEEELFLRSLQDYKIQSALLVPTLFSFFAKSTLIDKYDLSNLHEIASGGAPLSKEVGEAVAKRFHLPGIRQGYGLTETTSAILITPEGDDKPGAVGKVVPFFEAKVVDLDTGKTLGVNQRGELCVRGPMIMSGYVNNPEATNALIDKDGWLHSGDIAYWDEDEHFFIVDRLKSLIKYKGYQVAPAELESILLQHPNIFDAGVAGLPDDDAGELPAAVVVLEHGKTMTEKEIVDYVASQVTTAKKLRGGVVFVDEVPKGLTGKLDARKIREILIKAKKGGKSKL
Chain of Nuclear receptor subfamily 1 group I member 3 (Homo sapiens) (Q14994 whole entry, looked up): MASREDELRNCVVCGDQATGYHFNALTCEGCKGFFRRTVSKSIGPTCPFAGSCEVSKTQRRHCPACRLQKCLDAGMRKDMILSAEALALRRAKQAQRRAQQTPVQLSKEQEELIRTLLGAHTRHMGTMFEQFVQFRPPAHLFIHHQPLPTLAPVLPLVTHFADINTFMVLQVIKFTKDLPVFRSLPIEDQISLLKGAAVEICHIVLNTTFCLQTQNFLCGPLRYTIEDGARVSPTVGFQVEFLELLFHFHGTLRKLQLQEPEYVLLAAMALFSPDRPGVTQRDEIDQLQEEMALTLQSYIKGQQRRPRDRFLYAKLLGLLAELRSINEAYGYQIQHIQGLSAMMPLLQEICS

CCCCCCCCCCCCCCCC(=O)OC/C=C(\C)CCCC(C)CC(C)C(C)C (stereo not drawn)
inactive: Potency [1] | Potency [2] | Potency [3] | outcome [4] | Potency [5] | Potency [6] | Potency [7] | Potency [8] | Potency [9] | Potency [10] | Potency [11] | Potency [12] | Potency [13] | Potency [14] | outcome [15] | outcome [16] | Potency [17] | Potency [18] | outcome [19] | Potency [20]

C=C[C@]1(C)CC[C@@H]([C@H](C)C(=O)/C=C/C(C)C)O1
inactive: Potency [1] | Potency [2] | Potency [3] | outcome [4] | Potency [5] | Potency [6] | Potency [7] | Potency [8] | Potency [9] | Potency [10] | Potency [11] | Potency [12] | Potency [13] | Potency [14] | outcome [15] | outcome [16] | Potency [17] | Potency [18] | outcome [19] | Potency [20]

CC12C[C@]3(O)O[C@@H](O1)[C@]1(COC(=O)c4ccccc4)[C@@H]3CC21OC1OC(CO)C(O)C(O)C1O (stereo partly drawn)
inactive: Potency [1] | Potency [2] | Potency [3] | outcome [4] | Potency [5] | Potency [6] | Potency [7] | Potency [8] | Potency [9] | Potency [10] | Potency [11] | Potency [12] | Potency [13] | Potency [14] | outcome [15] | outcome [16] | Potency [17] | Potency [18] | outcome [19] | Potency [20]

CO[C@@H]1[C@H](O)[C@@H](C)O[C@@H](OC[C@H]2/C=C/C=C/C(=O)C(C)C[C@H](C)C(O[C@@H]3O[C@H](C)CC4(OC(=O)O[C@@H]4C)C3O)[C@@H](C)/C=C/C(=O)OC2C)[C@@H]1OC (stereo partly drawn)
inactive: Potency [1] | Potency [2] | Potency [3] | outcome [4] | Potency [5] | Potency [6] | Potency [7] | Potency [8] | Potency [9] | Potency [10] | Potency [11] | Potency [12] | Potency [13] | Potency [14] | outcome [15] | outcome [16] | Potency [17] | Potency [18] | outcome [19] | Potency [20]

COc1ccc([C@@H]2c3cc(OC)c(OC)cc3C(=O)[C@H](C)C2C)cc1OC (stereo partly drawn)
inactive: activity change, negative = cytotoxicity [1] -0.626% [at 7.64 µM] | activity change, negative = cytotoxicity [2] 3.5% [at 7.64 µM] | activity change, negative = cytotoxicity [3] -1.95% [at 7.64 µM] | caspase activation [4] 1.81% [at 9.19 µM] | caspase activation [5] 2.3% [at 9.19 µM] | activation [6] 3.39% [at 9.19 µM] | caspase activation [7] 1.74% [at 9.19 µM] | caspase activation [8] 2.92% [at 9.19 µM] | activity change, negative = inhibition [9] 4.08% [at 11.5 µM] | activity change, negative = cytotoxicity [10] 8.45% [at 9.19 µM] | activation [11] -0.416% [at 9.19 µM] | activity change, negative = cytotoxicity [12] -14.7% [at 9.17 µM] | outcome [13] inactive [at 9.19 µM] | activity change, negative = inhibition [14] -2.16% [at 9.19 µM] | activation [15] 1.07% [at 9.19 µM] | activation [17] -1.51% [at 15.3 µM] | outcome [18] inactive [at 11.5 µM] | activity change, negative = inhibition [19] -8.6% [at 11.5 µM] | activity change, negative = cytotoxicity [20] 9.45% [at 18.4 µM]

CC1(C)[C@H](Br)CC[C@]23C[C@]4(C)C(=O)CC12C[C@H]34
inactive: Potency [1] | Potency [2] | Potency [3] | outcome [4] | Potency [5] | Potency [6] | Potency [7] | Potency [8] | Potency [9] | Potency [10] | Potency [11] | Potency [12] | Potency [13] | Potency [14] | outcome [16] | Potency [17] | Potency [18] | outcome [19] | Potency [20]

CNc1ccc(Cl)cc1C(=O)OC[C@]1(C)[C@H]2CC[C@]3(C)[C@@H](C[C@@H](OC)[C@H](C)[C@H]3C3=C(O)C(=O)OC3O)[C@]2(C)CC[C@H]1O (stereo partly drawn)
inactive: Potency [1] | Potency [2] | Potency [3] | outcome [4] | Potency [5] | Potency [6] | Potency [7] | Potency [8] | Potency [9] | Potency [10] | Potency [11] | Potency [12] | Potency [13] | Potency [14] | outcome [15] | outcome [16] | Potency [17] | Potency [18] | outcome [19] | Potency [20]
